From PubChem BioAssay (Tox21)
Activity calls are given as the source filed them. Entries that show only a call come without a potency. The call rests on the fitted dose curve.

target: Acetylcholinesterase (Homo sapiens) (UniProt P22303); experiment: Acetylcholinesterase (AChE) small molecule antagonists: enzyme-based qHTS assay with human liver microsomes (AID 1347399); conditions: Potency: qHTS inhibition; outcome: qHTS inhibition; series mostly up to 115 µM; further: nearly all actives have a fitted effect of over 60% in size
Sequence (P22303 whole entry, looked up): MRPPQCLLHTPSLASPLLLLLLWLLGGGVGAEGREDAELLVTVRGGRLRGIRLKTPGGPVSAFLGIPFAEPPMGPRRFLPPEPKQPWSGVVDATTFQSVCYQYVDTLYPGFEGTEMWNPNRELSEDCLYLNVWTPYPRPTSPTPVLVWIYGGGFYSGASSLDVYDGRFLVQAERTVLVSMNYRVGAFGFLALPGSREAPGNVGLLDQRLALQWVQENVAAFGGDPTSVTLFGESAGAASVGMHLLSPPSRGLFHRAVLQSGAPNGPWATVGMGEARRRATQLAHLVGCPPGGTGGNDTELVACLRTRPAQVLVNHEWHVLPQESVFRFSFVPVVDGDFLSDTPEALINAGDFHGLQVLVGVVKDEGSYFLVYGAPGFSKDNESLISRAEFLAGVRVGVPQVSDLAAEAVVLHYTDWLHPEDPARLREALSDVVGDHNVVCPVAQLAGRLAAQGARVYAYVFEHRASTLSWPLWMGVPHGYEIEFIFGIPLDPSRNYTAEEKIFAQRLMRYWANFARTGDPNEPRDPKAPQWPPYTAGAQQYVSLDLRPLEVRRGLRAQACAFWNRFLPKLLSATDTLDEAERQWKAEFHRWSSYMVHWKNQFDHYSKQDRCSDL
Outline: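 Recombinant human AChE (50 mU/mL in the enzyme mix) and human liver microsomes (0.25 mg/mL final) were preincubated with compound and NADPH (0.25 mg/mL final) for 30 min at 37 C. Acetylthiocholine/DTNB was then added; thiocholine was read colorimetrically after 10 min at room temperature.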

Row | SMILES | Potency | activity change, negative = inhibition
1 | Oc1cccc(Nc2ccccc2)c1 | inactive | 
2 | NCCCCCCNCCCCCCN | inactive | 
3 | CC1=CC=C(C(C)C)CC1 | inactive | 
4 | OCCC1CCCCN1 (centres undefined) | inactive | 
5 | CC(C)C(O)C(C)(C)CO (centres undefined) | inactive | 
6 | CCC(C)COC(=O)CC(C)C (centres undefined) | inactive | 
7 | O=C1c2ccccc2S(=O)(=O)N1CCCCN1CCN(c2ncccn2)CC1 | inactive | 
8 | COC(=O)c1cc(Cl)ccc1OC | inactive | 
9 | CC1=C2[C@H](/C=C(\C)C(=O)O)CC[C@@H](C)[C@H]2CC1 | inactive | 
10 | Cc1cccc(C)c1NC(=O)c1ccccc1C(=O)O | inactive | 
11 | O=C(O)C1(C(=O)Nc2ccc(Cl)cc2Cl)CC1 | inactive | 
12 | Cc1nc(-c2ccc(Cl)cc2)oc1COC(C)(C)C(=O)O | inactive | 
13 | Cc1cccc(C)c1NC(=O)c1cc(S(N)(=O)=O)c(Cl)cc1O | inactive | 
14 | Oc1ccc(-c2ccc(O)cc2)cc1 | inactive | 
15 | OCc1ccccn1 | inactive | 
16 | CCCCC(CC)(CO)CO | inactive | 
17 | Cc1ccc(C(N)=O)cc1N | inactive | 
18 | S=C([S-])NCCNC(=S)[S-].[Mn+2] | inactive | 
19 | Cc1ccccc1N=Nc1ccc(N=Nc2c(O)ccc3ccccc23)c(C)c1 | inactive | 
20 | CCCCCCCC[N+](CCCCCCCC)(CCCCCCCC)CCCCCCCC | inactive | 
21 | O=C(O)c1cccc(-c2noc(-c3ccccc3F)n2)c1 | inactive | 
22 | Nc1cnn([C@@H]2O[C@H](CO)[C@@H](O)[C@H]2O)c(=O)n1 | inactive | 
23 | O=C(O)c1ccc2c(c1)nc(C(=O)NC1CCN(C3CC3)CC1)n2Cc1cc(-c2ccc(Cl)s2)on1 |  | 0.834% [at 23.6 µM] (inactive)
24 | O=C(Nc1ccc(Oc2ccc(Cl)cc2)c(Cl)c1)c1cc(I)cc(I)c1O | inactive | 
